The values below come from PubChem BioAssay (NCATS).

Where “and” joins values, the source holds several entries; their conditions need not be identical. Equal values may be shown once. Results filed as inconclusive are left out. Some compounds were tested as several samples or in several runs, with calls that do not always agree. Calls of active or inactive are those of the source. Unless noted, calls come from the whole dose curve; as a rule, active = well fitted curve in the direction sought with a large enough effect; inconclusive = small, poorly fitted or top-dose-only effect, or another doubt; inactive = no such curve, though single readings can be large; an effect the other way counts as inactive or inconclusive.

Test [1] deals with Zika virus NS2B-NS3 protease. The experiment in a line: Primary screen GU AMC qHTS for Zika virus inhibitors (AID 1347154). Note: nearly all actives have a fitted effect of over 70% in size. The method in brief: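 Unlinked Zika NS2B hydrophilic domain/NS3 protease domain noncovalent complex (25 nM final) in 10 mM Tris-HCl pH 8.0, 0.01% Tween 20, with AMC peptide substrate. Fluorescence (ex 340, em 450 nm) change over 15 min, room temperature; percent inhibition fitted to 4-parameter Hill equation.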
On the technique in general: In qHTS, concentration-response curves come from the screen itself.

In test [2] the test system is Zika virus NS2B-NS3 protease (linked construct). The experiment in a line: Primary screen NINDS Rhodamine qHTS for Zika virus inhibitors (AID 1347160). Note: nearly all actives have a fitted effect of over 55% in size. Note: potency is the fitted concentration of half-maximal effect. The procedure, abridged:
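Percent inhibition, normalized to uninhibited and enzyme-free controls, is fitted to a 4-parameter Hill equation. Fluorescence change comes from a 15-min cleavage of 1.5 microM bis-peptide Rhodamine110 substrate by 25 nM linked NS2B-NS3 at room temperature.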

The nature of test [3]: OV-KATE Cancer Cell Toxicity qHTS against the NCATS CANVASS Library (AID 1347345). Note: potency is the fitted concentration of half-maximal effect. The procedure, abridged: (§1)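 In this cytotoxicity screen, 1000 cells per well rested 4 hours, then received compound (11 concentrations) for a 72-hour incubation; an ATP-dependent luminescent signal (CellTiter-Glo) was the endpoint.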
Test [4] is described as follows: HPAF-II Cancer Cell Toxicity qHTS against the NCATS CANVASS Library (AID 1347346). Note: nearly all actives have a fitted effect of over 55% in size. Note: potency is the fitted concentration of half-maximal effect. The method in brief:
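HPAF-II cells were seeded at 1000 cells/well, allowed to settle for 4 h at 37 degrees C, then exposed to compounds in an 11-point series for 72 h. Viability was read by CellTiter-Glo luminescence.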

Test [5] is described as follows: OV-SAHO Cancer Cell Toxicity qHTS against the NCATS CANVASS Library (AID 1347348). Note: nearly all actives have a fitted effect of over 55% in size. Note: potency is the fitted concentration of half-maximal effect. The procedure, abridged: as §1
A short description of test [6]: Panc-1005 Cancer Cell Toxicity qHTS against the NCATS CANVASS Library (AID 1347349). Note: nearly all actives have a fitted effect of over 60% in size. Note: potency is the fitted concentration of half-maximal effect. The method in brief: as §1
Test [7] is described as follows: COV-362 Cancer Cell Toxicity qHTS against the NCATS CANVASS Library (AID 1347352). Note: potency is the fitted concentration of half-maximal effect. The procedure, abridged:
(§2)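 Cells were seeded at 1000 per well and allowed to settle 4 hours at 37 degrees C before pin transfer of compounds as an 11-point series. Viability was read by CellTiter-Glo luminescence after 72 hours' exposure.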

The nature of test [8]: UWB1.289-WTBRCA1 Cancer Cell Toxicity qHTS against the NCATS CANVASS Library (AID 1347354). Note: potency is the fitted concentration of half-maximal effect. The method in brief: as §2
Test [9] is described as follows: HEK293 24hr Apoptosis Induction qHTS against the NCATS CANVASS Library (AID 1347359). The procedure, abridged:
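HEK293 cells (500/well, DMEM + 10% FBS) were exposed to compounds in an 11-point series for 24 hours at 37 degrees C, then caspase-3/7 activity was read by Caspase-Glo DEVD luciferase luminescence after 15 min.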

Test [10] can be described thus: HEK293 12hr Apoptosis Induction qHTS against the NCATS CANVASS Library (AID 1347361). The method in brief: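 Cells are seeded, dosed with an 11-point compound series and incubated 12 hours. Caspase-3/7 activity is detected by luminescent DEVD-substrate reagent after 15 minutes at room temperature.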
Test [11] deals with NAD(P)H diaphorase (Clostridium kluyveri). Kind of test: Diaphorse counterscreen qHTS: Assay Interference Panel against the NCATS CANVASS Library (AID 1347362). The method in brief:
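Clostridium kluyveri diaphorase in PBS with 0.01% Tween-20 was preincubated 15 min at room temperature in the dark with compounds (11-point series). Resorufin fluorescence (ex 525/20, em 598/25) was read 5 min after adding resazurin/NADH.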

The target in test [12] is Luciferin 4-monooxygenase (Photinus pyralis) (UniProt P08659). The experiment in a line: Firefly luciferase counterscreen qHTS: Assay Interference Panel against the NCATS CANVASS Library (AID 1347363). Note: series mostly up to about 57 µM. The method in brief: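 Purified P. pyralis luciferase was added to compounds (11-point series) preincubated 15 min at room temperature with substrate containing 0.013 mM D-luciferin and 0.013 mM ATP; luminescence was read after 5 min.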
Chain of Luciferin 4-monooxygenase (Photinus pyralis) (P08659 whole entry, looked up): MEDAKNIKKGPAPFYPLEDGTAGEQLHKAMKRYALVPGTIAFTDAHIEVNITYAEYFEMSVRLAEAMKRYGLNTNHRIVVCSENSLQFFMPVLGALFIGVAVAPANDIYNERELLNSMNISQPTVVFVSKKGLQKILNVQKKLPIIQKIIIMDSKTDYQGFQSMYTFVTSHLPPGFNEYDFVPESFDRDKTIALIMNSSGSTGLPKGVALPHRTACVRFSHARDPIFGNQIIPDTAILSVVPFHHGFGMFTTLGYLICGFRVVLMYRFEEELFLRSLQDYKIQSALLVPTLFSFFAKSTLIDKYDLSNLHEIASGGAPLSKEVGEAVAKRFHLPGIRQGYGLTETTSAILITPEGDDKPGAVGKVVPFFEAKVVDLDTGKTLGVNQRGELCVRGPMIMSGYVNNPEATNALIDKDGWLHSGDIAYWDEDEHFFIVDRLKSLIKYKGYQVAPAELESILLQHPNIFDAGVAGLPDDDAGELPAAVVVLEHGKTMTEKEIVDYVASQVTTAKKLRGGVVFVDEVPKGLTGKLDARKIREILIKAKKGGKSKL
For orientation: The purpose of a counterscreen is to sort out artefacts and off-target activity.

The target of test [13] is Mitogen-activated protein kinase 10 (Mus musculus) (UniProt Q61831). The experiment in a line: JNK3 AlphaScreen Assay (AID 530; active = well fitted curve in either direction with a large enough effect, not every such curve was filed as active;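 note: kinase came from lysate of stimulated human HepG2 cells; signal reports phosphorylation of biotinylated GST-cJun 1-79 at Ser73 with 10 µM ATP; series mostly up to about 57 µM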). The procedure, abridged: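 JNK3 came from HepG2 lysates pre-activated with IL-1beta and TNF-alpha and phosphorylated biotinylated GST-cJun (1-79) at 10 uM ATP, pH 7.6, room temperature. Compounds were titrated. AlphaScreen signal used anti-phospho-cJun (Ser73) antibody.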
(In Alpha technology, singlet oxygen from a donor bead excites a nearby acceptor bead.)

The target in test [14] is 3',5'-cyclic-AMP phosphodiesterase 4B (Homo sapiens) (UniProt Q07343). The experiment in a line: qHTS Assay for Inhibitors of PDE-IV (AID 607; active = well fitted activation curve with a large enough effect in the main read-out, with a control signal flat, not every such curve was filed as active). The procedure, abridged:
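Live HEK293 cells with a modified cyclic nucleotide-gated (CNG) channel report intracellular cAMP via membrane-potential dye fluorescence (ex 535/em 590 nm). Endogenous PDE-IV was targeted. Compounds were tested at up to 22.9 uM final; RO 20-1724 100 uM served as control.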

The target in test [15] is Ubiquitin carboxyl-terminal hydrolase 1 (Homo sapiens) (UniProt O94782). Kind of test: Inhibitors of USP1/UAF1: Pilot qHTS (AID 504865).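 Note: rhodamine fluorescence freed from ubiquitin-rhodamine substrate followed over time; top concentration of the series differs between compounds; nearly all actives have a fitted effect of over 35% in size.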 The method in brief: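 In 50mM HEPES pH 7.8 containing 0.5mM EDTA, 1mM TCEP, 0.1 mg/ml BSA and 0.01% Tween-20, 1nM USP1/UAF1 is exposed to compound for 15 min, then Ub-Rho (150nM final) is added and fluorescence is read over time.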
Chain of Ubiquitin carboxyl-terminal hydrolase 1 (Homo sapiens) (O94782 whole entry, looked up): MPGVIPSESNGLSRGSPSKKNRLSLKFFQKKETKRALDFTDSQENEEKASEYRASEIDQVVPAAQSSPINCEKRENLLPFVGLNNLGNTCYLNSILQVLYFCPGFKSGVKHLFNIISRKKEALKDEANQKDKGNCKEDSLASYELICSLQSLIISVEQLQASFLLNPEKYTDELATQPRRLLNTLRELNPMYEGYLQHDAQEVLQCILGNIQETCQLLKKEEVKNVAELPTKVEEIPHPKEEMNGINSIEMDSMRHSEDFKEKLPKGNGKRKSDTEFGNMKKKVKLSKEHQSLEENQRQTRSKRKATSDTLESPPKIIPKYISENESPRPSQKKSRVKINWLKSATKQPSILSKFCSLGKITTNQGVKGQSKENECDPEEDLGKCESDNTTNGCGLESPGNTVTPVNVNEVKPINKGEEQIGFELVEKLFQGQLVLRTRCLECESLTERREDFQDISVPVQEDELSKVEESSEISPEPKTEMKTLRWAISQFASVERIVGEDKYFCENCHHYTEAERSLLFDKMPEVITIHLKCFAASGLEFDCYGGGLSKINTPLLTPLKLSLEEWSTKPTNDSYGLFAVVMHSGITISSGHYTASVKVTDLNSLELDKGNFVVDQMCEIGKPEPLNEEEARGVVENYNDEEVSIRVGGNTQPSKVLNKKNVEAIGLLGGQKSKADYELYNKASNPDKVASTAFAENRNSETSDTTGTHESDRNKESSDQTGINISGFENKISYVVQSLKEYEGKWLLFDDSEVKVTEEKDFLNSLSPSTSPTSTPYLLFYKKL
Test [16] concerns the target DNA dC->dU-editing enzyme APOBEC-3G (Homo sapiens) (UniProt Q9HC16). The experiment in a line: qHTS for inhibitors of Vif-A3G interactions: Validation (AID 588379). The procedure, abridged:
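HeLa cells stably expressing Vif and A3G-eYFP, 700 cells/well, incubated overnight at 37 deg C, then exposed to compound overnight at 37 deg C. Inhibition of Vif-mediated degradation read as increased yellow fluorescence (Ex 488/Em 500-530) by laser-scanning cytometry.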

The target in test [17] is Cytochrome P450 1A2 (Homo sapiens) (UniProt P05177). The experiment in a line: p450-cyp1a2 (AID 410; calls by dose curve; note: potency is the fitted concentration of half-maximal effect). The procedure, abridged: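 Human CYP1A2 (20nM) demethylated Luciferin-ME at its Km (100uM) in 100mM KPO4. After 10 min compound preincubation, NADPH regeneration ran the reaction 60 min at room temperature. Luciferin was read by luminescence, normalized to 57 uM furafylline.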
Chain of Cytochrome P450 1A2 (Homo sapiens) (P05177 whole entry, looked up): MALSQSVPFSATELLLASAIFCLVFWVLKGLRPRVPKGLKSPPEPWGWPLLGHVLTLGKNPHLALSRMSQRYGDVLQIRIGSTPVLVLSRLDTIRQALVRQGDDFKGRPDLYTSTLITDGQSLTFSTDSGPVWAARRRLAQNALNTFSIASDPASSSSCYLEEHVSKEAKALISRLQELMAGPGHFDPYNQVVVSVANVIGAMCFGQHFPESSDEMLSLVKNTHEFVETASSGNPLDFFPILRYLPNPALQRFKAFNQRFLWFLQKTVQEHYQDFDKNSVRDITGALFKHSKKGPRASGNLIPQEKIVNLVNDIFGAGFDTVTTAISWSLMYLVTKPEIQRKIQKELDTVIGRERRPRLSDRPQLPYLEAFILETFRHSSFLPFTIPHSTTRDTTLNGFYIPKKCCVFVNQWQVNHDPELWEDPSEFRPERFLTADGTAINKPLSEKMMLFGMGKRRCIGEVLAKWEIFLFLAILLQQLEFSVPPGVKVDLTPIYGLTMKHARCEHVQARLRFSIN

Test [18] addresses Glucocorticoid receptor (Homo sapiens) (UniProt P04150). The experiment in a line: GR-EFC Redistribution (AID 451; calls by dose curve; note: potency is the fitted concentration of half-maximal effect). The note with it: CHO-K1 GR-EFC translocation, beta-gal luminescence, 2 h. The method in brief: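 CHO-K1 cells stably expressing nuclear-localized β-gal enzyme acceptor and GR fused C-terminally to the enzyme donor fragment; ligand-driven nuclear translocation restores β-gal by complementation. Compounds titrated up to 46 uM final, 2 h at 37 °C; luminescence read.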

Test [19] shares this target. The experiment in a line: GR-GFP Redistribution (AID 450;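 active = compounds whose dose series gives a full or clear partial fitted curve of increased nuclear translocation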; note: potency is the fitted concentration of half-maximal effect). As to conditions: U2OS GR-GFP nuclear translocation, laser cytometry, 2 h.

Chain of 3',5'-cyclic-AMP phosphodiesterase 4B (Homo sapiens) (Q07343 whole entry, looked up): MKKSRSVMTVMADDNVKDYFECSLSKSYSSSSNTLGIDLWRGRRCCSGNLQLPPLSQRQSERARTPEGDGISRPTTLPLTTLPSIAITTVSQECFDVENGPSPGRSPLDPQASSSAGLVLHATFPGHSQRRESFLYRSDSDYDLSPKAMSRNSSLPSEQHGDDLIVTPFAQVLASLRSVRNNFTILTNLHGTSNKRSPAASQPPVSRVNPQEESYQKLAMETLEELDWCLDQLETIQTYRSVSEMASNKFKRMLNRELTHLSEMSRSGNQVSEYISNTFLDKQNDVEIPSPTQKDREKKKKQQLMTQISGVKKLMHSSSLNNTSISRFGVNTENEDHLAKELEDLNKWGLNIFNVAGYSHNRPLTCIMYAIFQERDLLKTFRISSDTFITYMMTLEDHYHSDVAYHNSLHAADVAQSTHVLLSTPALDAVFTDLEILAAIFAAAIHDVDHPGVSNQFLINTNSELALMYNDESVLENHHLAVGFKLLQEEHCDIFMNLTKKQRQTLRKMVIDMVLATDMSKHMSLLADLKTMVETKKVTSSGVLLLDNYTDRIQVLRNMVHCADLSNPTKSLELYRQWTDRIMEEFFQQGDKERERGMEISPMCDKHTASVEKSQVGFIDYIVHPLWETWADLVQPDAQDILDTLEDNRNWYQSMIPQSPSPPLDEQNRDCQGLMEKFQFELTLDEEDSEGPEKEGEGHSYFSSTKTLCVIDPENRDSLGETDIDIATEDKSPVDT
Chain of Glucocorticoid receptor (Homo sapiens) (P04150 whole entry, looked up, the tested form may be a part): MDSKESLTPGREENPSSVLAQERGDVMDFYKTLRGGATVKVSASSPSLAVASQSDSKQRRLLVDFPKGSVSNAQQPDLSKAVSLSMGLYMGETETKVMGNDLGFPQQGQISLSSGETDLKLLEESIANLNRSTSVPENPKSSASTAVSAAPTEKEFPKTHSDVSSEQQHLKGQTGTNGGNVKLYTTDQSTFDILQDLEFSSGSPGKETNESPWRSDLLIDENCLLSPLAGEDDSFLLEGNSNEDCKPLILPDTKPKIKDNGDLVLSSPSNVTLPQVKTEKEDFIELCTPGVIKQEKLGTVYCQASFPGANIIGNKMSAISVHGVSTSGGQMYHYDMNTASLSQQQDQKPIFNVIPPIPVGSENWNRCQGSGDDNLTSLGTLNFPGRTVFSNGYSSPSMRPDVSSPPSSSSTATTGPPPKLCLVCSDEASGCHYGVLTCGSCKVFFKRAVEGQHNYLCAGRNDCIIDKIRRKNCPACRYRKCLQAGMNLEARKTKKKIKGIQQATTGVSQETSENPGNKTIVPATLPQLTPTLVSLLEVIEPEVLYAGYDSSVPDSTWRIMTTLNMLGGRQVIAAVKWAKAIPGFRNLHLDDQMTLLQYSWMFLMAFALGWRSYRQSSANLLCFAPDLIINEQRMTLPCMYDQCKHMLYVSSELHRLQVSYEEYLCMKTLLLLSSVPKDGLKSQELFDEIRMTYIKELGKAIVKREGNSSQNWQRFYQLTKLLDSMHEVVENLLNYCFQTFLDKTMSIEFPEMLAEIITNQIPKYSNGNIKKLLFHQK
Chain of DNA dC->dU-editing enzyme APOBEC-3G (Homo sapiens) (Q9HC16 whole entry, looked up): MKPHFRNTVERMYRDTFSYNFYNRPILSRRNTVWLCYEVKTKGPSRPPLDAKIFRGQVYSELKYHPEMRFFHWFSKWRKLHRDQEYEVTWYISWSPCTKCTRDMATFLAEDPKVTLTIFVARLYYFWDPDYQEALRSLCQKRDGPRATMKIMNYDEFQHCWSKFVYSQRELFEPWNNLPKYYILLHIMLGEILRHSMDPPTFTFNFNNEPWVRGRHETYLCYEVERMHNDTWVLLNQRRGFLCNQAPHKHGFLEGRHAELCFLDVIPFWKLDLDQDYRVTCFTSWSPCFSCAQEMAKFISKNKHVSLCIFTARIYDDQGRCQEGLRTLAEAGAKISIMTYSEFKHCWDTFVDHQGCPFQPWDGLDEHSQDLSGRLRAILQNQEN

For `CN(C)c1ccc(/C=C2\CCCN=C2c2cccnc2)cc1`, the Potency result in test [1] was “inactive”.
Take `CCCCC[C@@H]1OC(=O)[C@@H](C)N(C)C(=O)[C@H](CCCCC)OC(=O)C(C)N(C)C(=O)[C@H](CCCCC)OC(=O)[C@@H](C)N(C)C(=O)[C@H](CCCCC)OC(=O)C(C)N(C)C1=O` (stereo partly specified): the Potency in [2] was 11 µM (active); in test [3], 8.38 µM (active); in test [4], 6.68 µM (active); in test [5], 3.34 µM (active); in [6], 8.41 µM (active); in test [7], 9.41 µM (active). Also, in test [8], the Potency is 16.7 µM (active). In addition, the Potency entry in test [9] and in test [10] was “inactive” throughout. Besides, the compound was classed as inactive in [11] and in test [12].
In the case of `CC1=CC2CC[C@@H]3[C@@H](C)C[C@H](C)[C@@H](C1)N23` (stereo partly specified), the Potency entry in [2], in test [3], in test [4], in test [5], in [6] and in [7] was “inactive” throughout. Besides, the Potency entry in [8], in test [9] and in test [10] was “inactive” in each case. Moreover, the result in test [11] and in [12] was inactive.
`O=C1CC[C@@]2(O)[C@H]3Cc4ccc(O)c5c4[C@@]2(CCN3CC2CC2)[C@@H]1O5`: the compound was classed as inactive in test [13]. The Potency result in [14], in test [15], in test [16] and in test [1] was “inactive” in each case.
`CNCCc1ccc(O)cc1`: the Potency entry in test [2], in test [3], in [4], in test [5], in [6] and in test [7] was “inactive” in each case. The Potency result in test [8], in test [9] and in test [10] was “inactive” in each case. Besides, the compound was classed as inactive in [11] and in test [12].
`O=C1Nc2ccccc2C2(CCN(CCc3ccc(C(F)(F)F)cc3)CC2)O1`: the Potency result in [1] is “inactive”.
Turning to `Oc1ccc2c3c1O[C@H]1c4[nH]c5ccccc5c4C[C@]4(O)[C@H](C2)N(CC2CC2)CC[C@@]314`, the Potency result in [17] is “inactive and 39.8 µM (active)”; in test [18] it was > 46 µM (inactive). The outcome in test [13] was inactive. In addition, the Potency result in test [14] and in test [1] was “inactive” each time.
On to `CC(=O)N[C@H]1CCN2CCC[C@H]12`, for which the Potency entry in test [2], in test [3], in [4], in test [5], in [6] and in [7] was “inactive” throughout. Moreover, the Potency entry in [8], in [9] and in [10] was “inactive” each time. The outcome in test [11] and in [12] was inactive.
As to `CCCCCCC[n+]1ccc(-c2cc[n+](CCCCCCC)cc2)cc1`, the Potency in [18] is > 46 µM (inactive). For the same compound, the Potency result in test [14], in test [15] and in test [1] was “inactive” in each case.
In the case of `Cc1c(C(=O)c2ccc3ccccc3c2)c2cccc3c2n1[C@H](CN1CCOCC1)CO3`, the Potency entry in test [17], in [14], in test [16] and in [1] was “inactive” each time. The Potency in test [19] and in test [18] was > 46 µM (inactive) throughout.
